Inconclusive results are not listed. Calls of active or inactive are those of the source. Unless noted, calls come from the whole dose curve; as a rule, active = well fitted curve in the direction sought with a large enough effect in the repeat runs; inconclusive = weak or mixed curves; inactive = no such curve, though single readings can be large; an effect the other way counts as inactive or inconclusive.
Key:
[1] = qHTS assay for small molecules that induce genotoxicity in human embryonic kidney cells expressing luciferase-tagged ATAD5 (AID 651632); note: nearly all actives have a fitted effect of over 15% in size
Procedure, shortened: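 Test compounds were delivered by pin tool onto HEK293T reporter cells (2,000/well) expressing ATAD5 fused to luciferase. After 16 hr at 37C, 5% CO2, Amplite was added for 30 min at room temperature and luminescence was measured.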

[2] = qHTS assay for small molecules that induce genotoxicity in human embryonic kidney cells expressing luciferase-tagged ATAD5 - cell viability (AID 651634; calls by dose curve; note: nearly all actives have a fitted effect of over 25% in size)
Procedure, shortened: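 Quantitative high-throughput format. HEK293T cells expressing ATAD5 fused to luciferase were plated at 2,000 cells/well and treated 15.5 hr with compound versus DMSO. Viability was determined by fluorescent live-cell protease substrate, 30 min at 37C.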

[3] = qHTS assay to test for compound auto fluorescence at 590 nm (red) in HepG2 cells (AID 720674)
Procedure, shortened: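 HepG2 cells, 2,000 per well in MEM with 10% FBS, attached overnight at 37 C, then got 23 nL compound or DMSO. After 1 hr at 37 C, 5% CO2, red fluorescence was read at 540/590 nm against Rose Bengal sodium as reference.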

[4] = qHTS assay to test for compound auto fluorescence at 535 nm (green) in HepG2 cells (AID 720675)
[5] = qHTS assay to test for compound auto fluorescence at 590 nm (red) in HEK293 cells (AID 720679)
Procedure, shortened: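 Red channel, Ex/Em 540/590nm; signal expressed as equivalency to Rose Bengal sodium. HEK293, 2,000 cells/well, 10% dialyzed FBS; 23 nL compound pinned after 4-5 hr attachment; overnight 37C/5% CO2 before reading.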

[6] = qHTS assay to test for compound auto fluorescence at 460 nm (blue) in HEK293 cell free culture (AID 720681)
Procedure, shortened: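 Compounds were added to cell-free DMEM with 10% FBS and fluorescence read directly. The blue channel used 405 nm excitation and 460 nm emission, with triamterene as the reference fluorophore.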

[7] = qHTS assay to test for compound auto fluorescence at 535 nm (green) in HEK293 cell free culture (AID 720682)
Procedure, shortened: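 Using fluorescein as calibrant, autofluorescence was quantified at 485/535 nm in cell-free DMEM containing 10% FBS after pintool addition of compound or vehicle.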

[8] = qHTS assay to test for compound auto fluorescence at 590 nm (red) in HepG2 cell free culture (AID 720684)
Procedure, shortened: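 Rose Bengal sodium served as the reference for red signal. Test compounds were dispensed into serum-containing MEM (10% FBS) without cells, and plates were read at 540/590 nm.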

[9] = qHTS assay to test for compound auto fluorescence at 460 nm (blue) in HepG2 cell free culture (AID 720685)
Procedure, shortened: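 Cell-free plates of MEM plus 10% FBS received 23 nL compound or DMSO vehicle; blue-channel (405/460 nm) intensity scored against triamterene as reference fluorophore.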

[10] = qHTS assay to test for compound auto fluorescence at 535 nm (green) in HepG2 cell free culture (AID 720686)
[11] = qHTS assay to test for compound auto fluorescence at 460 nm (blue) in HepG2 cells (AID 720687)
Procedure, shortened: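 HepG2 cells in MEM with 10% FBS, attached overnight at 37 C, were exposed to compound or DMSO for 1 hr at 37 C, 5% CO2. Blue fluorescence was read at 405/460 nm, with triamterene as reference fluorophore.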

[12] = qHTS assay to identify small molecule antagonists of the estrogen receptor alpha (ER-alpha) signaling pathway - cell viability counter screen (AID 743074; calls by dose curve;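 note: HEK293 cells carrying ER-alpha-UAS-bla reporter stimulated with 17beta-estradiol; nearly all actives have a fitted effect of over 45% in size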)
[13] = qHTS assay to identify small molecule antagonists of the estrogen receptor alpha (ER-alpha) signaling pathway using the BG1 cell line - cell viability counter screen (AID 743081);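 note: compound given together with 17beta-estradiol as the ER stimulus; series mostly up to about 70 µM; nearly all actives have a fitted effect of over 45% in size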
[14] = target: Aromatase (Homo sapiens) (UniProt P11511); experiment: qHTS assay to identify aromatase inhibitors (AID 743083); note: series mostly up to about 70 µM; nearly all actives have a fitted effect of over 55% in size
Chain of Aromatase (Homo sapiens) (P11511 whole entry, looked up): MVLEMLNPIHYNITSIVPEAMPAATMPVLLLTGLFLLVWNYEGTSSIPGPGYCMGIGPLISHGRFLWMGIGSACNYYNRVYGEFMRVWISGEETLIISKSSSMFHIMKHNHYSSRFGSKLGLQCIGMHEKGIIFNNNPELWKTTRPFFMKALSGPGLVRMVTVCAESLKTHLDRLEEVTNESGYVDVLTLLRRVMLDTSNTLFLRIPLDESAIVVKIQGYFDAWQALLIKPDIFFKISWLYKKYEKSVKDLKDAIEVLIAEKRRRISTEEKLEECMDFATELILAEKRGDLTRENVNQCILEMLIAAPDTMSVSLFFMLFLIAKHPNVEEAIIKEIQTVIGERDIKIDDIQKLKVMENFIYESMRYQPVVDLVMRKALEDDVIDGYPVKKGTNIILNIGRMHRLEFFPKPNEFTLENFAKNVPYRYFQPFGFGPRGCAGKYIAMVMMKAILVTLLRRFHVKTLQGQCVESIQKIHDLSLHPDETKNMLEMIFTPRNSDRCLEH

[15] = qHTS assay to identify aromatase inhibitors - cell viability counter screen (AID 743084);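 note: cells stimulated with testosterone during compound exposure; nearly all actives have a fitted effect of over 55% in size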
[16] = target: Aryl hydrocarbon receptor (Homo sapiens) (UniProt P35869); experiment: qHTS assay to identify small molecule that activate the aryl hydrocarbon receptor (AhR) signaling pathway (AID 743085);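 note: HG2L7.5c1 human HepG2 liver cells with stably integrated DRE-driven firefly reporter; series mostly up to about 70 µM; nearly all actives have a fitted effect of over 15% in size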
Chain of Aryl hydrocarbon receptor (Homo sapiens) (P35869 whole entry, looked up): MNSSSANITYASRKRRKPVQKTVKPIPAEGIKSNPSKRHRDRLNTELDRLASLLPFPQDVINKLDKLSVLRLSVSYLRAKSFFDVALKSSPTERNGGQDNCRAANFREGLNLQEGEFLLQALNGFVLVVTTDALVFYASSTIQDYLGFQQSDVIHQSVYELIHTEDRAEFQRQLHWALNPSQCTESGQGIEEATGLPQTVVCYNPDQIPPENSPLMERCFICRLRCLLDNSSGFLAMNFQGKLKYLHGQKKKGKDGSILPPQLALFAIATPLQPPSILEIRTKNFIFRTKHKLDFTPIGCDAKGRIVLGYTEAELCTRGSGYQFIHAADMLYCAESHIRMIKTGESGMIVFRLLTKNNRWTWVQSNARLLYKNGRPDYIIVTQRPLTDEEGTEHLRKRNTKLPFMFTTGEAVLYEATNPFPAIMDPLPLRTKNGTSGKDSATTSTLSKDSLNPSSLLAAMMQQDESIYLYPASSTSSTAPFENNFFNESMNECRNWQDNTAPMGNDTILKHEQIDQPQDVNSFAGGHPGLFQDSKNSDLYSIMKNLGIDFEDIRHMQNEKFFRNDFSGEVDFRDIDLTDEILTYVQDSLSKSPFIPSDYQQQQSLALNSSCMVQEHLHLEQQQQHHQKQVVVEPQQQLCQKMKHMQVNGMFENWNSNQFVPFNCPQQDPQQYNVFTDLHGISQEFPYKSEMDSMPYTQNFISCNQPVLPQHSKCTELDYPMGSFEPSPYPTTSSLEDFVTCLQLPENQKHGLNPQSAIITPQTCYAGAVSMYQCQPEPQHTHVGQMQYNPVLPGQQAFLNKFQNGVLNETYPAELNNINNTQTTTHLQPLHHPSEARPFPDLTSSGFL
Procedure, shortened: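 Measured in HG2L7.5c1 cells: CellTiter-Fluor signal (30 min incubation, 37C) for viability, then luciferase luminescence (30 min, room temperature). Compound contact time was 24 h at 37C, following a 5 h pre-incubation.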

[17] = qHTS assay to identify small molecule that activate the aryl hydrocarbon receptor (AhR) signaling pathway - cell viability counter screen (AID 743086);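 note: HepG2 liver cells carrying the AhR DRE luciferase reporter; series mostly up to about 70 µM; nearly all actives have a fitted effect of over 45% in size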
Procedure, shortened: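 HepG2-AhR-luc (HG2L7.5c1) cells, 4000/well, treated 24 h at 37 C with compound; viability measured as CellTiter-Fluor fluorescence after 30 min in the same wells as the luciferase read.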

[18] = qHTS assay to identify small molecule phospholipidosis (PLD) inducers (AID 1259344; active = well fitted curve in the direction sought with a large enough effect; an effect the other way counts as inactive or inconclusive)
Procedure, shortened: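 Read-out is LipidTOX Red fluorescence (ex 595/em 615) imaged in HepG2 cells after 24 h compound exposure at 37 C, with Hoechst nuclear counterstain (ex 352/em 461) allowing per-cell normalisation.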

[19] = target: Nuclear receptor subfamily 1 group I member 2 (Rattus norvegicus) (UniProt Q9R1A7); experiment: Rat pregnane X receptor (rPXR) activation by small molecules, qHTS assay (AID 1346983); conditions: rPXR luciferase reporter cells, One-Glo luminescence, 24 h; max activation: stronger effect = higher value; note: nearly all actives have a fitted effect of over 20% in size
Chain of Nuclear receptor subfamily 1 group I member 2 (Rattus norvegicus) (Q9R1A7 whole entry, looked up): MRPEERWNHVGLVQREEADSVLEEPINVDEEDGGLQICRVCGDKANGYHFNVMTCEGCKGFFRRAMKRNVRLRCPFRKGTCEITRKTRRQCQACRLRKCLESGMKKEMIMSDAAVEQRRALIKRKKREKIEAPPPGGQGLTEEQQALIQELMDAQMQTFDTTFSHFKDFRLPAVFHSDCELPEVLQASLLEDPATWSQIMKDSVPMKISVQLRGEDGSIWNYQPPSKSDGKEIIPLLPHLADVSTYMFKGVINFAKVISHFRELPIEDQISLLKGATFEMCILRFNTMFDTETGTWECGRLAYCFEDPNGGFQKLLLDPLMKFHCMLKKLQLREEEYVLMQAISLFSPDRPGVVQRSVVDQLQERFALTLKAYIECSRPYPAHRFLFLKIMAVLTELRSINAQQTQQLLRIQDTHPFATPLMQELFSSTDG
Procedure, shortened: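 Cell-based rPXR activation assay: rPXR cells, 2,000 per well, rested 5hr at 37 C, then exposed to compounds in DMSO for 24 hr at 37 C. Luciferase activity read by One-Glo luminescence after 30 min at room temperature.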

[20] = target: Nuclear receptor subfamily 1 group I member 2 (Homo sapiens) (UniProt O75469); experiment: CYP3A4 induction through human pregnane X receptor (PXR) by small molecules, qHTS assay (AID 1346984); note: nearly all actives have a fitted effect of over 40% in size
Procedure, shortened: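 Human PXR activation is tracked via CYP3A4 promoter-luciferase in DPX-2 (HepG2) cells. Compounds treat cells for 24hr at 37C, and luminescence is read after One-Glo.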
% is set by controls: 0 for no effect and ±100 for the full control effect.

C=CCN1CC[C@]23c4c5ccc(O)c4O[C@H]2[C@@H](O)C=C[C@H]3[C@H]1C5
inactive: Potency [1] | Potency [2] | outcome [3] | Potency [4] | outcome [5] | Potency [6] | Potency [7] | outcome [8] | Potency [9] | Potency [10] | Potency [11] | Potency [12] | Potency [13] | Potency [14] | Potency [15] | Potency [16] | Potency [17] | Potency [18] | max activation [19] -1.77% | Potency [20]

OC[C@@H](O)[C@H]1O[C@@H]2O[C@@H](C(Cl)(Cl)Cl)O[C@@H]2[C@H]1O
inactive: Potency [1] | Potency [2] | outcome [3] | Potency [4] | outcome [5] | Potency [6] | Potency [7] | outcome [8] | Potency [9] | Potency [10] | Potency [11] | Potency [12] | Potency [13] | Potency [14] | Potency [15] | Potency [16] | Potency [17] | Potency [18] | max activation [19] -2% | Potency [20]

CCCCCCCCCC(=O)O[C@H]1CC[C@H]2[C@@H]3CCC4=CC(=O)CC[C@]4(C)[C@H]3CC[C@]12C
inactive: Potency [1] | Potency [2] | outcome [3] | Potency [4] | outcome [5] | Potency [6] | Potency [7] | outcome [8] | Potency [9] | Potency [10] | Potency [11] | Potency [12] | Potency [13] | Potency [14] | Potency [15] | Potency [16] | Potency [17] | Potency [18] | max activation [19] -1.38% | Potency [20]

O=C(CS(=O)C(c1ccccc1)c1ccccc1)NO (stereo unspecified)
inactive: Potency [1] | Potency [2] | outcome [3] | Potency [4] | outcome [5] | Potency [6] | Potency [7] | outcome [8] | Potency [9] | Potency [10] | Potency [11] | Potency [12] | Potency [13] | Potency [14] | Potency [15] | Potency [16] | Potency [18] | max activation [19] -2.68% | Potency [20]

CC(C)C[C@H](CN)CC(=O)O
inactive: Potency [1] | Potency [2] | outcome [3] | Potency [4] | outcome [5] | Potency [6] | Potency [7] | outcome [8] | Potency [9] | Potency [10] | Potency [11] | Potency [12] | Potency [13] | Potency [14] | Potency [15] | Potency [16] | Potency [17] | Potency [18] | max activation [19] -2.72% | Potency [20]

CCON=O
inactive: Potency [1] | Potency [2] | outcome [3] | Potency [4] | outcome [5] | Potency [6] | Potency [7] | outcome [8] | Potency [9] | Potency [10] | Potency [11] | Potency [12] | Potency [13] | Potency [14] | Potency [15] | Potency [16] | Potency [17] | Potency [18] | max activation [19] -2.18% | Potency [20]

COc1ccc2c(c1)C13CCCC[C@@H]1C(C2)N(C)CC3 (stereo partly specified)
inactive: Potency [1] | Potency [2] | Potency [4] | outcome [5] | Potency [6] | Potency [7] | outcome [8] | Potency [9] | Potency [10] | Potency [11] | Potency [12] | Potency [13] | Potency [14] | Potency [15] | Potency [16] | Potency [17] | Potency [18] | max activation [19] -0.312% | Potency [20]

CCCC(=O)OC(C(Cl)(Cl)Cl)P(=O)(OC)OC (stereo unspecified)
inactive: Potency [1] | Potency [4] | outcome [5] | Potency [6] | Potency [7] | outcome [8] | Potency [9] | Potency [10] | Potency [11] | Potency [12] | Potency [13] | Potency [14] | Potency [15] | Potency [17] | Potency [18] | max activation [19] 0.574% | Potency [20]

CNC(C)CC1CCCCC1 (stereo unspecified)
inactive: Potency [1] | Potency [2] | Potency [4] | outcome [5] | Potency [6] | Potency [7] | outcome [8] | Potency [9] | Potency [10] | Potency [11] | Potency [12] | Potency [14] | Potency [15] | Potency [16] | Potency [17] | Potency [18]
